Bioassay records (PubChem BioAssay)
An excerpt weighted towards active compounds, which were near 4.8% of everything screened.
DAX1 inh-1: inhibits human nuclear receptor DAX1; HEK293 Gal4-DAX1 luciferase reporter, luminescence; inhibition, % at 6.75 µM; 340,000 tested, 0.99% active; AID 504766;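 active = inhibition above the mean over all tested compounds plus 3 SD, cut at about 4.2% in these data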;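 note: inhibition shows as a rise in luminescence from relieved DAX1 repression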
Target sequence (P51843 207-470 limits assumed): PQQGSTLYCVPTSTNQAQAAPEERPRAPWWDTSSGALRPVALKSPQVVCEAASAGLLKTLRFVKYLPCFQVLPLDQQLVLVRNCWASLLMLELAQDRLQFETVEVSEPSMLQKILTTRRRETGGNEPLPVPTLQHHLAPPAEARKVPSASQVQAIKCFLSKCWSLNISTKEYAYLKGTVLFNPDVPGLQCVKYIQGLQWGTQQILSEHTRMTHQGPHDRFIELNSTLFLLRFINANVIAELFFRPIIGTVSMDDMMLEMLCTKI
DAX1 inh-2: blocks DAX1 repression of SF-1 activated StAR promoter. 370,000 tested, 1.1% active. HEK293T StAR-luciferase reporter, SF-1/DAX-1 repression relief. inhibition, % at 6.8 µM;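 active = inhibition above the mean over all tested compounds plus 3 SD, cut at about 3.6% in these data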;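 note: higher inhibition means more luminescence from relief of DAX-1 repression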
ssDAF12 agonist: activators of S. stercoralis DAF-12 nuclear receptor; HEK293 ssDAF-12/GRIP1 lit1-tk-luc reporter, luminescence; % of 3 µM dafachronic acid response; activation, % at 6.8 µM; 370,000 tested, 1% active;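 active = activation above the mean over all tested compounds plus 3 SD, cut at about 0.9% in these data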
hgDAF12 agonist: hgDAF-12 agonism, primary luciferase screen; HEK293 GAL4-hgDAF12 UAS-luciferase reporter, agonist luminescence; normalized to butyrate control; activation, % at 6.8 µM; 370,000 tested, 1.8% active;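 active = activation above a cutoff set at the mean of all screened compounds plus 3 SD, cut at about 10% in these data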
SMARCA2 act: activators of SMARCA2 function | 370,000 tested, 1% active | MG213 cells, MMTV-luciferase reporter, dexamethasone, overnight | activation, % at 9.1 µM; in the data active = activation above about 7.8%
hcDAF12 agonist: activates DAF-12 receptor from parasite H. contortus. HEK293 hcDAF-12 lit1-tk-luc reporter, luminescence; 0% DMSO, 100% Δ7-dafachronic acid. activation, % at 6.8 µM. 370,000 tested, 1.4% active. AID 652067;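 active = activation above the mean of all tested compounds plus 3 SD, cut at about 5.5% in these data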
Numbers stand for hits; n = inactive; x = not tested or not shown; ! = a repeat was not active.

SMILES	DAX1 inh-1	DAX1 inh-2	ssDAF12 agonist	hgDAF12 agonist	SMARCA2 act	hcDAF12 agonist
O=C(N/N=C/c1c[nH]c2ccccc12)c1[nH]c2ccc(Br)cc2c1-c1ccccc1	n	n	1.4	n	n	n
CC(=O)Nc1ccc(/C=C/c2nc3ccccc3o2)cc1	4.5	n	n	13	n	n
O=C(Nc1ccc2[nH]ncc2c1)c1ccccc1Cl	n	n	n	13.2	n	n
O=C(NC1CCCCC1)C(c1cccnc1)N(C(=O)c1ccc(Cl)nc1)C1CCCCC1 (stereo unspecified)	n	n	1.7	n	n	n
O=C(OCc1nc2ccccc2s1)c1ccc(Br)s1	n	n	1.1	n	n	n
CC(C)(C)c1ccc(C(=O)NCC(=O)O)cc1	4.8	n	n	n	n	n
O=C(O)c1cccc(-n2cc(-c3cccc(C(F)(F)F)c3)cn2)c1	n	n	n	13	n	n
CC/C(C)=N/Nc1nc(-c2cc3cccc(OC)c3oc2=O)cs1	x	n	n	12.4	n	n
COc1ccc(CN2C(=O)c3ccccc3C2c2nnnn2C(C)C)cc1OC (stereo unspecified)	x	n	n	n	7.8	n
Clc1ccc(-c2cc(-c3nnc4sc(Cc5cccs5)nn34)[nH]n2)cc1	x	n	n	n	n	n
Cc1csc(NC(=O)c2ccc(COc3cccc(F)c3)o2)n1	x	n	n	n	n	n
CC(OC(=O)CC1Sc2ccccc2NC1=O)C(=O)N(C)Cc1ccccc1 (stereo unspecified)	n	n	1.0	n	n	n
CCOC(=O)CC[C@@H]1CC[C@]2(CCCN(C(=O)c3ccco3)C2)O1	x	n	n	n	n	n
CC(=O)Nc1ccc(Oc2cnc3ccccc3n2)cc1	n	n	n	n	n	n
O=C(CSc1nnc(Cc2ccccc2)o1)c1ccc(F)cc1	n	n	n	n	n	n
N#Cc1ccccc1NC(=S)NC(=O)c1cccs1	n	n	n	n	n	6.0
Cc1ccc(-n2c(=O)cc(N3CC(C)CC(C)C3)[nH]c2=O)cc1 (stereo unspecified)	n	n	n	n	n	n
O=C(NC1=NCCS1)c1cc(-c2ccc(-c3ccccc3)cc2)nc2ccccc12	n	n	0.9	n	n	n
O=C(C(=O)N1CCC(CNS(=O)(=O)c2cccc(C(F)(F)F)c2)CC1)c1cc2ccccc2o1	x	n	n	n	n	n
O=S(=O)(Nc1ccccn1)c1ccc(Cl)cc1	n	n	n	n	n	n
CCCC(=O)Nc1ccc(N2CCN(S(C)(=O)=O)CC2)cc1	n	n	n	n	8.4	n
C[C@H]1[C@@H](C(=O)N2CCCC2)Cc2nc3ccccc3nc2C[C@@H]1c1ccccc1	x	n	n	n	n	n
Cc1ccc(C(=O)NC(=S)Nc2cccnc2Cl)cc1	n	n	n	12	n	n
CCOC(=O)c1cccc(NC(=O)c2ccccc2C)c1	n	n	n	11	n	n
Cc1ccc(OCCNC(=O)[C@@H](Cc2ccccc2)NC(=O)[C@H]2O[C@@H](n3ccc(=O)[nH]c3=O)[C@H](O)[C@@H]2O)cc1C	x	n	n	n	n	n
SMILES	DAX1 inh-1	DAX1 inh-2	ssDAF12 agonist	hgDAF12 agonist	SMARCA2 act	hcDAF12 agonist
CC(Cc1ccccc1)=NNc1ccc([N+](=O)[O-])cc1[N+](=O)[O-]	n	n	2.4	n	n	n
COc1ccc(NC(=O)Nc2ccc3c(c2)OCO3)c(C)c1	n	4.4	n	n	n	n
CC(C)CNc1cccc2c1S(=O)(=O)N[C@@H](C)CO2	x	n	n	n	n	n
N#Cc1ccc(CSc2nc3sc4c(c3c(=O)n2-c2ccc(Br)cc2)CCCC4)cc1	x	n	n	n	n	n
O=C1c2ccccc2C(=O)C1c1ccncc1	n	4.0	n	n	n	5.6
CC(=O)C1=C(C)N(Cc2ccc(Br)cc2)C(=S)NC1c1cccc(F)c1 (stereo unspecified)	x	n	n	n	n	n
CC(=O)N/C(=N/c1nc(C)cc(C)n1)Nc1ccc(C)cc1Cl	n	n	n	n	n	n
NS(=O)(=O)c1ccc(NC(=O)COC(=O)CC2Sc3ccccc3NC2=O)cc1 (stereo unspecified)	n	n	n	n	n	n
COC(=O)[C@]12C[C@H](CC(=O)NCc3ccc(C)o3)C(=O)N(Cc3cccc4ccccc34)C1=C[C@H](COCc1ccccc1)O[C@@H]2C	x	n	n	n	n	n
COC(=O)N1C[C@H](OCc2ccccc2)[C@H]2C[C@@H]1c1ccccc1O2	x	n	n	n	n	n
COC(=O)C1C/C(=N\NS(=O)(=O)c2ccc(C)cc2)c2ccccc2C1 (stereo unspecified)	n	n	n	n	n	n
Cc1ccc(/C(N)=N/OC(=O)c2ccc(F)cc2)cc1	n	n	n	n	7.8	n
COc1n[nH]c(C(=O)Nc2cc(Cl)ccc2Cl)c1[N+](=O)[O-]	n	n	n	n	n	n
O=C(Nc1cccc(C(=O)Nc2ccc(F)cc2F)c1)c1ccccc1	7.2	n	n	n	n	n
O=C(NNC1CC(=O)N(c2ccc(Cl)cc2)C1=O)c1ccccn1 (stereo unspecified)	n	n	0.9	n	n	n
CC(C)(C)c1ccc(C(=O)NC(=S)N2CCCC2)cc1	n	n	1.8	n	n	n
CC(C)(O)C(=O)N=Nc1c(O)[nH]c2ccccc12	n	n	n	10	n	n
COc1cc(C(=O)Nc2nnc(SCC(=O)NCC3CCCO3)s2)cc(OC)c1OC (stereo unspecified)	n	n	n	n	n	n
COC[C@H]1CCCN1c1ccc2c(c1)O[C@H]1CCN(C1)S2(=O)=O	x	n	n	n	n	n
O=C(c1ccccc1)c1ccc2ccccc2c1	5.3	n	n	n	n	n
Cc1cc(OCC(=O)N2CCC(C(N)=O)CC2)c2c(C)cc(=O)oc2c1	7.5	n	n	n	n	n
CC1CCc2c(sc(/N=C/c3cccnc3)c2C(N)=O)C1 (stereo unspecified)	x	n	n	n	n	n
Cc1nn(C)c(C)c1NC(=O)COc1ccc(Cl)cc1	n	n	n	n	n	n
CCOC(=O)Nc1ccc2c(c1)N(C(=O)OCCN(C)C)c1ccccc1CC2	5.1!	n	n	n	n	n
COc1ccc(CN(C)C(C#Cc2ccccc2)Cc2ccccc2)c(OC)c1 (stereo unspecified)	x	n	n	n	n	n
SMILES	DAX1 inh-1	DAX1 inh-2	ssDAF12 agonist	hgDAF12 agonist	SMARCA2 act	hcDAF12 agonist
Cc1cc(C(C)(C)C)ccc1Oc1cccc2c1S(=O)(=O)N(C1CCCC1)CC(COCc1ccccc1)O2 (stereo unspecified)	n	3.6	n	n	n	n
CN(C)c1ccc(/C=C2/NC(=O)NC2=O)cc1	n	n	n	10.8	n	n
O=C(NCc1ccccc1)C1Cc2c(-c3ccc4c(c3)OCO4)ccnc2O1 (stereo unspecified)	x	4.4	n	n	n	n
Cc1c(N)ccc(-n2nc3ccccc3n2)c1C	x	n	n	n	n	n
Brc1ccccc1OCCCn1cnc2ccccc21	n	n	n	11.3	n	n
O=C1CCCCCN1CP(=O)(O)CN1CCCCCC1=O	n	n	n	13.1	n	n
